Source: PubChem BioAssay (NCATS)

Target: Cytochrome P450 3A4 (Homo sapiens) (UniProt P08684)
Experiment: qHTS Assay for Activators of Cytochrome P450 3A4 (AID 885); also: nearly all actives have a fitted effect of over 65% in size
Conditions: recombinant CYP3A4, Luciferin-PPXE luminescence, 60 min; series mostly up to 57.1 µM; activity change, positive = activation: at the top concentration; active = well fitted activation curve with a large enough effect; inconclusive = small, poorly fitted or top-dose-only effect; inactive = no such curve, though single readings can be large or run the other way
Summary of the method: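 Signal was normalized against complete inhibition by 57 uM ketoconazole. The reaction used 20nM CYP3A4 with 25uM Luciferin-PPXE, 10-min compound preincubation and a 60-min NADPH-supported step at RT.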

Chain of Cytochrome P450 3A4 (Homo sapiens) (P08684 whole entry, looked up): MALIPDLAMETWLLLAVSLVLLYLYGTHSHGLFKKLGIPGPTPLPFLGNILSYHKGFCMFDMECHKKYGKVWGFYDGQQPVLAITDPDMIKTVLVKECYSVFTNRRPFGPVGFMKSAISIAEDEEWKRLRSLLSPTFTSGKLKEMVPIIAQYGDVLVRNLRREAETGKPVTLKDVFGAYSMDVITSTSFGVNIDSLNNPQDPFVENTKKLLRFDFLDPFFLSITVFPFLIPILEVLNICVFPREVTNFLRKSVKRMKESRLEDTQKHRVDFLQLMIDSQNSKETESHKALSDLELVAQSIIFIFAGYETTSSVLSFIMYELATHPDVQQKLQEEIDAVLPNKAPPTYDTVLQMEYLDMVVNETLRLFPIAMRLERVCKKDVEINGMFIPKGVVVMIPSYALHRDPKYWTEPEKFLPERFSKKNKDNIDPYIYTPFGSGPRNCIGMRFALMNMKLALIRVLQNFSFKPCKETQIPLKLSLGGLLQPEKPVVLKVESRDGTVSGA

Activity change, positive = activation, inactive:
COC(=O)c1ccc(C(NC(=O)OCc2ccccc2)/C(F)=C/[C@@H](C)C(=O)NCc2nc3ccccc3s2)cc1 (some centres not stated) -99.7%
COC(=O)c1ccc(C(NC(=O)OCc2ccccc2)/C(F)=C/[C@@H](C)C(=O)NCc2ccc(-c3ccccc3)cc2)cc1 (some centres not stated) -69.1%
CC1(C(=O)NCCc2c[nH]c3ccccc23)C=CCN1C(=O)c1ccccc1 (configuration not stated) -78.8%
COC(=O)c1ccc(C(/C=C/[C@@H](C)C(=O)NCc2cc(C)n(C)n2)NC(=O)OCc2ccccc2)cc1 (some centres not stated) -61.6%
COC(=O)c1ccc(C(NC(=O)OCc2ccccc2)/C(=C/[C@@H](C)C(=O)NC2CCCCC2)c2cccnc2)cc1 (some centres not stated) -87.7%
C[C@H](NC(=O)[C@@H]1C[C@H]1[C@@H](NC(=O)OCc1ccccc1)c1ccccc1)c1ccccc1 -64.5%
COC(=O)c1ccc(C(NC(=O)OCc2ccccc2)/C(C)=C/[C@@H](C)C(=O)NCc2cc(F)cc(F)c2)cc1 (some centres not stated) -87.9%
COC(=O)c1ccc(C(NC(=O)OCc2ccccc2)/C(=C/[C@@H](C)C(=O)NCc2ccc(-c3ccccc3)cc2)c2cccnc2)cc1 (some centres not stated) -87.2%
COC(=O)c1ccc(C(NC(=O)OCc2ccccc2)/C(F)=C/[C@@H](C)C(=O)NCc2cccnc2)cc1 (some centres not stated) -122%
CC(=O)N1[C@H](C)C=C[C@]1(Cc1ccccc1)C(=O)NCCN1CCOCC1 -64.3%
CN(C)C(=O)[C@H]1C[C@@H]1[C@H](NC(=O)OCc1ccccc1)c1ccccc1 -85.8%
CCCCCCN(C(=O)CCCCCN1C(=O)NC(c2ccccc2-c2ccccc2)C(C(=O)OCc2ccccc2)=C1C)C(C(=O)NCCCC)c1ccc(OCC(=O)OC)c(C(=O)OC)c1 (configuration not stated) -94.9%
COC(=O)c1ccc(C(NC(=O)OCc2ccccc2)/C(C)=C/[C@@H](C)C(=O)NC2CCCCC2)cc1 (some centres not stated) -86.7%
COC(=O)c1ccc(C(NC(=O)OCc2ccccc2)/C(C)=C/[C@@H](C)C(=O)NCc2nc3ccccc3s2)cc1 (some centres not stated) -98.7%
COC(=O)c1ccc(C(NC(=O)OCc2ccccc2)/C(F)=C/[C@@H](C)C(=O)NCCN2CCOCC2)cc1 (some centres not stated) -81.5%
CCCCNC(=O)C(c1ccc(-c2ccccc2)cc1)N(CCN1CCOCC1)C(=O)CCCCCN1C(=O)NC(c2ccc([N+](=O)[O-])cc2)C(C(=O)OCc2ccccc2)=C1C (configuration not stated) -96.3%
COC(=O)c1ccc(C(NC(=O)OCc2ccccc2)/C(C)=C/[C@@H](C)C(=O)N2CCN(C)CC2)cc1 (some centres not stated) -62.8%
COC(=O)c1ccc(C(/C=C/[C@@H](C)C(=O)NCc2ccccc2)NC(=O)OCc2ccccc2)cc1 (some centres not stated) -72.9%
COC(=O)c1ccc(C(NC(=O)OCc2ccccc2)/C(=C/[C@@H](C)C(=O)N(C)Cc2ccccc2)c2cccnc2)cc1 (some centres not stated) -110%
C[C@]1(C(=O)NCCc2c[nH]c3ccccc23)C=C[C@@H](Cc2ccccc2)N1C(=O)c1ccccc1 -71.9%
COC(=O)c1ccc(C(NC(=O)OCc2ccccc2)/C(C)=C/[C@@H](C)C(=O)NCc2cc(C)on2)cc1 (some centres not stated) -105%
CC(=O)N1[C@H](Cc2ccccc2)C=C[C@]1(C)C(=O)NCc1ccc(C)o1 -73.1%
CC(=O)N1[C@H](Cc2ccccc2)C=C[C@]1(C)C(=O)NCCN1CCOCC1 -60.4%
CNC(=O)[C@@]1(Cc2ccccc2)C=C[C@@H](C)N1C(=O)OC -87.1%
COC(=O)c1ccc(C(/C=C/[C@@H](C)C(=O)N[C@H](C)CO)NC(=O)OCc2ccccc2)cc1 (some centres not stated) -90.9%
COC(=O)c1ccc(C(NC(=O)OCc2ccccc2)/C(=C/[C@@H](C)C(=O)NCCc2c[nH]c3ccccc23)c2cccnc2)cc1 (some centres not stated) -99%
COC(=O)c1ccc(C(NC(=O)OCc2ccccc2)/C(=C/[C@@H](C)C(=O)NCc2cc(C)on2)c2cccnc2)cc1 (some centres not stated) -99%
COC(=O)c1ccc(C(NC(=O)OCc2ccccc2)/C(F)=C/[C@@H](C)C(=O)NCc2cc(C)on2)cc1 (some centres not stated) -97.8%
CC(C)CC1(C(=O)NCC2CC2)C=CCN1C(=O)c1ccccc1 (configuration not stated) -86.1%
COC(=O)[C@H](Cc1ccccc1)NC(=O)[C@]1(C)C[C@H]1[C@H](NC(=O)OCc1ccccc1)c1ccccc1 -85.4%
COC(=O)c1ccc(C(NC(=O)OCc2ccccc2)/C(=C/[C@@H](C)C(=O)NCc2nc3ccccc3n2C)c2cccnc2)cc1 (some centres not stated) -91.7%
COC(=O)[C@H](Cc1ccccc1)NC(=O)[C@@]1(C)C[C@@H]1[C@@H](NC(=O)OCc1ccccc1)c1ccccc1 -89.5%
